From PubChem BioAssay AID485317 (Broad Institute, 2010)
Out of some 290,000 compounds screened, about 11,000 (3.8%) were called active. The entries come from a sample that favours actives as a whole. A number with no mark means an inactive call.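 How the source made its calls: active means mean replicate inhibition above about 79%, with every replicate also reaching it (limit read from the data); inconclusive means only one of the two criteria met; inactive means mean below limit and not every replicate reaching it.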

The molecules below were run against FAD-linked sulfhydryl oxidase ALR (Homo sapiens) (UniProt P55789) (assay: inhibitors of human ALR sulfhydryl oxidase, primary screen, biochemical, H2O2 detection, HRP-luminol luminescence, single point (AID 485317)). Details: purified ALR, DTT oxidation, hits give high values, concentration not given here.
Chain of FAD-linked sulfhydryl oxidase ALR (Homo sapiens) (P55789 whole entry, looked up): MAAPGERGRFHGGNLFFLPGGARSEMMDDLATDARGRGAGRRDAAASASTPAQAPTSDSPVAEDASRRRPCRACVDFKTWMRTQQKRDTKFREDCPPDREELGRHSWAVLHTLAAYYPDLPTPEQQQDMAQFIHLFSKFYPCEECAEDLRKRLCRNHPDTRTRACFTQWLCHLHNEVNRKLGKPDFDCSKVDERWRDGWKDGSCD

Compound	inhibition
COc1cc(/C=N/NC(=O)c2cc(-c3ccccc3C)nc3ccccc23)cc(OC)c1O	-3.08%
CN(CC(=O)Nc1ccccc1Cl)C(=O)c1ccccc1SCC(=O)N1CCCC1	-3.42%
CC1CCN(C2=NC(=O)/C(=C/c3ccc(O)cc3)S2)CC1	98.6% (active)
O=C(c1cccs1)N1CCN(C(=O)N2CCOCC2)CC1	5.71%
CCn1c(SCC(=O)N/N=C/c2ccncc2)nc2ccccc21	-3.78%
O=C(CCc1nc2sc3c(c2c(=O)[nH]1)CCCC3)NCC(=O)Nc1ccccc1Br	18.6%
CC(NC(=O)C(C)(C)C)C(c1cccs1)N1CCN(Cc2ccccc2)CC1 (centres undefined)	-4.94%
O=C(Nc1cccc(S(=O)(=O)NC2=NCCC2)c1)c1ccc(F)cc1F	-7.53%
CSc1ncccc1C(=O)NCC(c1ccco1)N1CCCCC1 (centres undefined)	-3.83%
Nc1c(N(CCCO)C(=O)C2CCCC2)c(=O)[nH]c(=O)n1Cc1ccccc1	2.17%
CC(=O)Nc1ccc(NC(=O)C(C)OC(=O)C2CC(=O)N(CCc3ccccc3)C2)cc1 (centres undefined)	-1.82%
CC(C)Oc1ccccc1C(=O)NC(CO)C(=O)O (centres undefined)	2.33%
CCOC(=O)c1ccccc1NC(=O)CSc1nc2ccccc2c(=O)[nH]1	-0.524%
O=c1oc2ccccc2cc1-c1csc(Nc2ccc(O)cc2)n1	32.6%
O=C(N[C@@H]1C/C=C\C[C@@H](CC(=O)N(CCO)Cc2ccccc2)C(=O)N[C@H](Cc2ccccc2)COC1=O)OCC1c2ccccc2-c2ccccc21	5.13%
COc1ccc(-n2cc(CNC3CCOCC3)c(-c3cccc(F)c3)n2)cc1	-7%
C[C@H]1CN([C@@H](C)CO)C(=O)Cc2cc(NS(C)(=O)=O)ccc2O[C@@H]1CN(C)CC1CC1	0.795%
O=C(CCCCCNC(=O)c1ccccc1)N/N=C/c1ccccc1	35.5%
O=C(c1ccc(F)c(S(=O)(=O)N2CCOCC2)c1)N(CCc1ccccc1)Cc1ccccc1	-7.64%
Cc1ccc2c(c1)C1CN(C)CCC1N2S(=O)(=O)c1cccc(F)c1 (centres undefined)	22.1%
CN1CCN(S(=O)(=O)c2cccc(C(=O)Nc3sccc3C#N)c2)CC1	6.71%
O=C(CSc1nc2ccccc2c(=O)n1CCCO)NC1CC1	0.869%
COc1cccc(C(=O)CC(=O)C(=O)Nc2ccc([N+](=O)[O-])cc2C)c1	7.39%
CC(C)n1c(NCc2c[nH]c3ccccc23)nc2ccccc21	97.9% (active)

Compound	inhibition
CCOc1ccc(-n2c(SCC(=O)Nc3ccc(OC)cc3)nc3sc4c(c3c2=O)CCN(C)C4)cc1	98.6% (active)
CNC[C@@H]1Oc2c(NS(C)(=O)=O)cccc2C(=O)N([C@@H](C)CO)C[C@H]1C	6.23%
O=S(=O)(NCC1CN(S(=O)(=O)c2ccc3c(c2)OCCO3)C1)c1c(F)cccc1F	-2.88%
COc1cc(C(=O)NCc2nnc(SCC(=O)c3ccc(Cl)cc3)o2)cc(OC)c1OC	-31.3%
O=C(CN1C(=O)C2C3CCC(C3)C2C1=O)Oc1ccc2ccccc2c1 (centres undefined)	-1.46%
CCOC(=O)c1c(C)[nH]c(C(=O)OCC(=O)c2ccc(OC)cc2OC)c1C	-8.98%
O=C(COC(=O)c1cccc(Cl)c1)Nc1ccc2[nH]c(=O)[nH]c2c1	-0.957%
COc1ccc(-c2nnc(SC(=O)N3c4ccccc4Sc4ccccc43)o2)cc1	94.9% (active)
COc1cccc2sc3cc(NCC[C@@H]4CCCN4C)ccc3c(=O)c12	-1.66%
COc1ccc(NC(=O)N(C)C[C@H]2Oc3ccc(NC(=O)C4CC4)cc3C(=O)N([C@H](C)CO)C[C@@H]2C)cc1	-0.429%
COc1ccc(C(=O)N(Cc2ccccc2)c2ccc(C)cc2)cc1S(=O)(=O)N1CCOCC1	18.8%
COc1cccc(NC(=O)NCc2ccc(F)cc2)c1	-2.14%
O=c1cc(CO)oc(C(Nc2cccc([N+](=O)[O-])c2)c2ccccn2)c1O (centres undefined)	94.5% (active)
CN(CC(=O)Nc1c(Cl)cccc1Cl)C(=O)CC1OC(=O)c2ccccc21 (centres undefined)	1.28%
COc1cc(/C=N\NC(=O)CNC(=O)c2cccc([N+](=O)[O-])c2)ccc1O	98.6% (active)
O=C(NCC1CCCO1)c1cc2c([nH]c3ccccc32)c(-c2ccc(F)cc2)n1 (centres undefined)	96.9% (active)
O=C(NC(CC(=O)N1CCN(c2ccccc2)CC1)c1ccccc1)c1ccccc1Cl (centres undefined)	22.4%
Cc1cccc(-c2nc(Nc3ccc(O)cc3)c3ccccc3n2)c1	6.09%
CC(=O)c1c(OCC(=O)N(C)C2CCCCC2)ccc2c(C)cc(=O)oc12	-4.49%
Cc1ccccc1NC(=O)NCc1ccco1	-5.6%
Cc1ccccc1OCC(=O)NNC(=O)c1ccc(-n2cncn2)c([N+](=O)[O-])c1	-24.1%
COc1ccc(/C=C(\C#N)C(=O)OCC(=O)N(C)C2CCS(=O)(=O)C2)cc1 (centres undefined)	5.52%
CC(C)NC(=O)c1ccccc1S(=O)c1ccccc1C#N (centres undefined)	99.6% (active)
CN(Cc1c(F)cccc1Cl)C(=O)CNC(=O)c1ccc2c(c1)OCO2	1.35%

Compound	inhibition
COc1ccc(C(=O)N/N=C2\CCS(=O)(=O)c3ccc(F)cc32)cc1OC	-0.529%
CCOc1ccc(S(=O)(=O)Nc2cccc(C(=O)NCC3(N4CCCCC4)CCCCC3)c2)cc1	-4.42%
c1ccc(-c2cnc(CN3CCN(c4ccccc4)CC3)o2)cc1	88.2% (active)
N#C/C(=C(/O)Cc1cccc2ccccc12)c1nc2ccccc2s1	4.12%
O=C(CSc1nnc(Nc2ccccc2)s1)Nc1cccnc1Cl	4.27%
COc1cc(C2C(C(=O)c3ccc(C)o3)=C(O)C(=O)N2CCc2ccccc2)ccc1O (centres undefined)	51.3%
COc1ccc(Oc2cn[nH]c2-c2ccc(OC)cc2O)cc1	97.1% (active)
CCOc1ccccc1NC(=O)C1CCC(CNc2c(N3CCOCC3)c(=O)c2=O)CC1 (centres undefined)	-8.1%
CC(C)(C)C(=O)c1cnc(Nc2ccccc2)s1	19.3%
CCOc1ncccc1C(=O)OCC(=O)Nc1cccc(S(=O)(=O)N2CCCCCC2)c1	0.144%
O=C(Cc1ccc(Br)cc1)NCCc1ccccc1	-8.61%
Cc1ccc(Nc2nnc(SCc3ccccc3)s2)cc1	-12.9%
O=C1COc2ccc(C(=O)COC(=O)CCOc3ccccc3)cc2N1	-1.49%
CC(C)(C)Nc1c(N)c(=O)oc2ccccc12	72.1%
Cc1[nH]c2ccccc2c1SCC(=O)Nc1nccs1	97.1% (active)
Cc1ccc(-c2csc(-c3cc(C)on3)n2)cc1	-0.833%
O=C1CCCCC1Sc1ccc(Cl)cc1[N+](=O)[O-] (centres undefined)	-27.8%
C[C@]12CC[C@H](O)CC1=CCC1C2CC[C@@]2(C)C1CC[C@@H]2NC(=O)CCC(=O)O (some centres undefined)	-3.02%
Oc1c(C=Nc2cccc3nsnc23)ccc2ccccc12	25.2%
CC1CCCN(C(=O)CN2C(=O)c3ccccc3S2(=O)=O)C1 (centres undefined)	-1.06%
O=C1C=C(c2cc(C(F)(F)F)cc(C(F)(F)F)c2)C[C@@H](c2ccc3c(c2)OCO3)C1	-3.13%
COc1ccc(C(=O)NCc2ccc(C)cc2)cc1S(=O)(=O)N1CCCC1	-2.12%
CCOc1ccc(CCNC(=O)COC(=O)c2c(OC)cccc2OC)cc1OCC	-5.28%
COc1ccc(C(CNC(=O)c2cccc(NS(=O)(=O)c3ccc(C)c(F)c3)c2)N2CCCC2)cc1 (centres undefined)	-7.21%

Compound	inhibition
CSCC[C@H](NC(=O)N1CCn2c1nc1ccccc12)C(=O)NC1CCCCC1	98.2% (active)
COc1ccc(NC(=O)C(=O)NCC(c2ccco2)N2CCc3ccccc3C2)cc1 (centres undefined)	-1.35%
Cc1cc(C)cc(C(=O)NC2C(=O)N3C(C(=O)O)=C(CSc4nnc(C)s4)CSC23)c1 (centres undefined)	98% (active)
COc1cccc(NC(=O)Cn2c3ccc(F)cc3c3nc4n(c(=O)c32)CCS4)c1	-3.06%
CC1CCN(C(=O)COC(=O)c2cc(=O)[nH]c3ccccc23)CC1	2.67%
COc1cnn(-c2ccc([N+](=O)[O-])cc2)c(=O)c1Cl	4%
NS(=O)(=O)c1ccc(NC(=S)NNC(=O)c2cccs2)cc1	96.9% (active)
Cc1ccc(SC(CC(=O)c2ccc(C(C)(C)C)cc2)C(=O)O)cc1 (centres undefined)	97.7% (active)
CCN1C(=O)[C@@H]2[C@@H](c3ccc(-c4ccccc4)cc3)N3CCCC[C@@]3(C(=O)OC)[C@@H]2C1=O	-1.67%
Cc1noc(C)c1NC(=O)Nc1cccc2c1O[C@H](CN(C)C(=O)Nc1ccccc1)[C@@H](C)CN([C@H](C)CO)C2=O	1.38%
Cc1cccc(N=C2SC(C)CN2C(=O)CN2C(=O)NC3(CCCC3)C2=O)c1 (centres undefined)	2.77%
COc1cccc(OC)c1C(=O)Nc1ccc(N2CCCCC2)cc1	86% (active)
CC(=O)NNc1cc(=O)c2c(=O)n(C)c(=O)n(C)c2[nH]1	90.2% (active)
C=Cn1c(C(=O)O)ccc1-c1ccc(OC)cc1	6.07%
Cc1cccc(OCC(=O)OCC(=O)Nc2ccc(Cl)cn2)c1	0.248%
O=C(c1ccncc1)N1CCN(S(=O)(=O)c2cc(C(F)(F)F)cc(C(F)(F)F)c2)CC1	-17.2%
Cc1cc(NC(=O)COc2ccc([N+](=O)[O-])cc2)no1	8.23%
Cc1ccc(OCc2n[nH]c(=S)n2-c2ccccc2)cc1	65.2%
O=C1c2ccccc2C(=O)N1CCC#Cc1ccc2cc(C3(O)CCCCC3)oc(=O)c2c1	-19.8%
O=C(NCCCO)c1cc2c([nH]c3ccccc32)c(-c2ccc(F)cc2)n1	98% (active)
C=CCn1c(C2CC(=O)N(c3ccc(C)cc3)C2)nc2ccccc21 (centres undefined)	87.3% (active)
CCOc1ccc(NC(=O)c2ccc(NC(=O)COC(=O)c3ccc(NC(=O)CC#N)cc3)cc2)cc1	1.83%
